# The panel holds about 83,000 compounds, 20% with a hit somewhere; the sample as a whole holds those more often.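 Method: cells in 96-well plates; compound added at one concentration; 48 h incubation; percent growth measured; values under 10 scored active.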 A number with no mark means an inactive call. Activity calls are given as the source filed them.
# How the values were obtained:
# Assay in all cases: NCI-60 one-dose screen, 48 h (100 = growth as untreated, 0 = no growth, -100 = all killed)
# Settings in all cases: 10 µM unless noted
# NCI-H23 lung = tested on: NCI-H23 lung
# NCI-H226 lung = tested on: NCI-H226 lung
# NCI-H322M lung = tested on: NCI-H322M lung
# HOP-62 NSCLC = tested on: HOP-62 NSCLC
# NCI-H460 lung = tested on: NCI-H460 lung
# HOP-92 NSCLC = tested on: HOP-92 NSCLC
# NCI-H522 lung = tested on: NCI-H522 lung
# A549/ATCC NSCLC = tested on: A549/ATCC NSCLC
# 786-0 renal = tested on: 786-0 renal
# COLO 205 colon = tested on: COLO 205 colon
SMILES,growth (NCI-H23 lung),growth (NCI-H226 lung),growth (NCI-H322M lung),growth (HOP-62 NSCLC),growth (NCI-H460 lung),growth (HOP-92 NSCLC),growth (NCI-H522 lung),growth (A549/ATCC NSCLC),growth (786-0 renal),growth (COLO 205 colon)
C[C@H](Nc1ncnc2ccc(-c3cnc(Cl)c(NS(C)(=O)=O)c3)cc12)c1ccccc1,-5.76% (active),1.56% (active),-31.1% (active),-16.3% (active),4.11% (active),-11.7% (active),-48.8% (active),-49.8% (active),-6.23% (active),-93.2% (active)
Nn1c(=O)n(-c2cccc(C(F)(F)F)c2)c(=O)c2cc(-c3ccc(F)cc3F)ccc21,-6.15% (active),16.5%,5.15% (active),2.28% (active),6.49% (active),-35.6% (active),-2.03% (active),5.13% (active),45.7%,65.2%
O=C(CSc1nnc(-c2ccc(Cl)cc2)n1-c1ccccc1)Nc1ccccc1Cl,48.5%,48.7%,66.2%,115%,54.5%,101%,76.2%,30.4%,42.1%,88.7%
O=c1c2ccccc2cc2n1CCN=C2c1ccccc1,93.8%,96%,99.7%,116%,101%,81%,98%,102%,96.8%,103%
COc1ccc2sc(NC(=O)CCCCCCNC(=O)C(O)(O)C(F)(F)F)nc2c1,1.72% (active),24.6%,4.96% (active),-3.09% (active),7.12% (active),-12.7% (active),-42.7% (active),2.41% (active),13.1%,-69.9% (active)
CC(=C(c1ccc(OCCN2CCCC2)cc1)c1ccc(OCCN2CCCC2)cc1)c1ccc(Cl)cc1,60.7%,80%,15.6%,-68.7% (active),-52.2% (active),-1.74% (active),-48.5% (active),-61.8% (active),-85.9% (active),-74.4% (active)
CN1CCN(c2ccc(Nc3nc(NCCNS(=O)(=O)c4ccc(Cl)cc4)c4sccc4n3)cc2)CC1,96%,105%,99.4%,104%,98.8%,49.4%,106%,92.7%,75.8%,99.7%
COc1cc(/C=N\NC(=O)c2ccc3nc(-c4ccc(Br)cc4)[nH]c3c2)cc(OC)c1OC,40.2%,48.7%,76.8%,72.6%,42.3%,34.4%,45.4%,72.5%,38.4%,32.5%
Oc1[nH]c2ccc(Cl)cc2c1N=Nc1nc(N=Nc2c(O)[nH]c3ccc(Cl)cc23)nc(N2CCCCC2)n1,27.3%,63.4%,59.4%,94%,78%,125%,45.2%,60.4%,66%,66.6%
COC(=O)c1cccc(NC2=C(Cl)C(=O)c3nc(C)ccc3C2=O)c1,53.1%,87%,103%,113%,101%,121%,65.1%,102%,98.2%,116%
NC1CC2(CCN(c3cnc(C(=O)Nc4cc(F)cc5cccnc45)cn3)CC2)C1,88.6%,93.2%,87.4%,96%,83.8%,79.7%,93.3%,63.2%,71.8%,49.9%
COc1ccc(-c2nc(C#N)c(N3CCC(S(=O)(=O)N4CCOCC4)CC3)o2)cc1,94.5%,93.9%,97.2%,99.2%,103%,99.3%,89.5%,98.1%,94.2%,111%
O=C(CCCCCCNC(=O)c1csc(Br)n1)NO,47.7%,79%,61.6%,48.2%,34.9%,5.32% (active),15.7%,34.8%,72.4%,20.9%
Clc1cccc(/C=N/Nc2nc(N/N=C/c3cccc(Cl)c3)nc(N3CCOCC3)n2)c1,70.6%,60.4%,53.8%,110%,78.2%,65.4%,13.9%,46.6%,30.6%,36.9%
Cc1nc(N)sc1-c1csc(Nc2ccc(C(F)(F)F)cc2)n1,34.4%,37.4%,61.4%,47.3%,25.1%,37.3%,-56.3% (active),45.1%,38.6%,19.6%
C=C(C)[C@@H]1CC[C@]2(COCCCNCCCN)CC[C@]3(C)[C@H](CC[C@@H]4[C@@]5(C)CC[C@H](O)C(C)(C)[C@@H]5CC[C@]43C)[C@@H]12,-64.7% (active),4.38% (active),-90.2% (active),-51.3% (active),-77.3% (active),-76.2% (active),-54.6% (active),-48.7% (active),-81.3% (active),-65.9% (active)
CC(=O)N(O)CCCCCNC(=O)CCC(=O)N(O)CCCCCNC(=O)CCC(=O)N(O)CCCCCN(CCCCCCCCCC[P+](c1ccccc1)(c1ccccc1)c1ccccc1)CCCCCCCCCC[P+](c1ccccc1)(c1ccccc1)c1ccccc1,-16.5% (active),-6.05% (active),-28.9% (active),7.35% (active),-12.4% (active),-18.4% (active),-18.8% (active),9% (active),21.5%,-43.4% (active)
O=C(Nc1ccc(Cl)c(C(F)(F)F)c1)Nc1ccc2oc(=O)ccc2c1,4.85% (active),26.6%,60.5%,73.4%,18.1%,-1.84% (active),20.3%,39.8%,70.3%,58%
Cc1ccc(C(=O)Nc2ccc(CNCCN3CCOCC3)c(C(F)(F)F)c2)cc1C#Cc1cnc2cccnn12,21.5%,20.5%,47.9%,15.4%,18.9%,-11.9% (active),4.82% (active),19.2%,14.2%,-18.8% (active)
NC(=O)n1c(=O)n(-c2cccc(C(F)(F)F)c2)c(=O)c2cc(-c3ccc(F)cc3F)ccc21,-6% (active),13.2%,0.936% (active),-9.38% (active),4.55% (active),-36.3% (active),-11.2% (active),4.69% (active),45%,87.5%
Cc1[nH]c(C(=O)Nc2ccccc2OCc2cccc(C(=O)NC3CCNC3)c2)c(Cl)c1Cl (stereo not given),8.19% (active),87.2%,70.2%,6.22% (active),-62.9% (active),70.2%,-0.407% (active),-51.2% (active),-69.2% (active),-43.3% (active)
Cc1ccc(NC2=C(Cl)C(=O)c3nc(C)ccc3C2=O)c(C)c1,-49.9% (active),23.2%,36.7%,47.2%,46.2%,84.7%,-38.3% (active),46.5%,23.7%,98%
COc1ccc(/C(=N\NC(N)=S)c2ccc(Cl)cc2)cc1OC,27.4%,51.6%,53.6%,27.5%,12%,48.6%,-10% (active),42.4%,42.1%,0.963% (active)
CCOC(=O)c1c(NC(=O)c2ccc(C(F)(F)F)cc2)sc2c3c(ccc12)OCN(C)C3,85.6%,97%,73.4%,-53.2% (active),-17.8% (active),14.5%,-60.3% (active),-37.9% (active),30.8%,-22% (active)
Cc1ccc(C(=O)Nc2ccc(CNCCN3CCNCC3)c(C(F)(F)F)c2)cc1C#Cc1cnc2cccnn12,4.87% (active),97.1%,55.3%,-48.8% (active),-44.9% (active),-28.2% (active),-33.9% (active),16%,-70.2% (active),-53.2% (active)
CN1CC[C@@H]2[C@@]3(C)CC[C@H](O)C(C)(C)[C@@H]3CC[C@@]2(C)[C@]2(C)CC[C@@]3(CO)CCC(C)(C)C[C@@H]3C12 (stereo not given in full),90.7%,94.4%,98.8%,101%,98.3%,66.8%,98%,86%,80.7%,-2.47% (active)
